Screens from PubChem BioAssay.
MITF inh: blocks MITF activity. TRPM1 promoter luciferase, luminescence, 24 h. inhibition, % (concentration not given with the values). actives 0.28% (n = 37,000). AID 2240; in the data active means inhibition above about 85%;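 further: human melanocyte line stably carrying TRPM1 promoter luciferase reporter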
YB-1 expression: YB-1 expression inhibition | delta delta Cp (YB-1 minus CDIP) (concentration not given with the values) | U2OS, qRT-PCR YB-1 vs CDIP delta delta Cp, 16 h; active compounds read high; zero = DMSO, each unit about twofold | actives 0.37% (n = 30,000) | AID 434959;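 active means delta delta Cp rounded down to an integer at or above 3, about 3 SD of DMSO wells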;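 further: higher means less YB-1 transcript or more CDIP transcript relative to DMSO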
PD-1 reversal: activators reversing PD-1 mediated T-cell inhibition | 29,000 tested, under 10 active | primary human CD4 T cells, PD-L1 beads, CellTiter-Glo 96 h | activation, % (test concentration not listed); call rule not given here
Hedgehog inh: blocks Sonic Hedgehog signaling. actives 2.1% (n = 22,000). Shh-LIGHT2 Gli-luciferase reporter, 30 h. inhibition, % (concentration not given with the values);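 active means mean inhibition across valid replicates above about 65%, limit read from the data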;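 further: pathway switched on by Shh-conditioned medium diluted 1 in 25 in low serum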
Each line names hits and unclear results; the compound was inactive in the other large screens. The entries come from a sample that favours hits as a whole.

C[C@H]1CN([C@@H](C)CO)C(=O)Cc2cc(NC(=O)NC3CCCCC3)ccc2O[C@H]1CN(C)C(=O)Nc1ccc2c(c1)OCO2	none (no result: Hedgehog inh)
Cc1noc(C)c1NC(=O)Nc1cccc2c1O[C@@H](CN(C)C(=O)NC(C)C)[C@@H](C)CN([C@H](C)CO)C2=O	none (no result: YB-1 expression)
COc1ccc(CN(C)C[C@@H]2Oc3c(NC(=O)Nc4ccccc4)cccc3C(=O)N([C@@H](C)CO)C[C@H]2C)cc1	none (no result: PD-1 reversal)
C=CCNC(=O)[C@@H]1[C@H]2C(=O)O[C@H](c3ccccc3)[C@H](c3ccccc3)N2[C@H](c2ccc(O)cc2)[C@@]12C(=O)Nc1ccc(C#CCCO)cc12	none (no result: MITF inh, PD-1 reversal, Hedgehog inh)
COc1cc2c(cc1OC)[C@@H]1C(=O)c3ccc4c(c3O[C@@H]1CO2)C=CC(C)(C)O4	MITF inh 99.5 (no result: PD-1 reversal)
CC(C)NC(=O)N(C)C[C@@H]1Oc2c(NC(=O)NC3CCCCC3)cccc2C(=O)N([C@H](C)CO)C[C@@H]1C	none
CCOc1ccc(NC(=O)C2CC(=O)NC(N3CCN(C)CC3)=N2)cc1 (stereo unspecified)	none (no result: YB-1 expression, Hedgehog inh)
COc1ccc(NC(=O)Nc2cccc3c2O[C@H](CN(C)S(=O)(=O)c2ccccc2)[C@H](C)CN([C@H](C)CO)C3=O)cc1	Hedgehog inh 74.5 (no result: PD-1 reversal)
C[C@H](CO)N1C[C@H](C)[C@H](CN(C)S(=O)(=O)c2cn(C)cn2)Oc2ccc(NC(=O)Nc3ccc(F)cc3)cc2CC1=O	none
COc1c2c(cc3oc(=O)ccc13)OC(C)(C)C=C2	none
c1coc(CNc2ncnc3c2sc2nc(N4CCOCC4)c4c(c23)CCC4)c1	none (no result: YB-1 expression, PD-1 reversal, Hedgehog inh)
C[C@H](CO)N1C[C@H](C)[C@H](CN(C)CC2CCCCC2)Oc2c(NC(=O)Nc3ccccc3)cccc2C1=O	YB-1 expression 3.1
COc1cc2c(cc1O)C(C1CC1)N(Cc1cc3c(cc1Br)OCO3)CC2 (stereo unspecified)	none (no result: MITF inh, PD-1 reversal, Hedgehog inh)
C[C@H](CO)N1C[C@H](C)[C@@H](CN(C)C(=O)Nc2ccc3c(c2)OCO3)Oc2c(NS(=O)(=O)c3ccc(Cl)cc3)cccc2C1=O	none
CC(C)NC(=O)Nc1cccc2c1O[C@@H](CN(C)S(=O)(=O)c1ccc(Cl)cc1)[C@@H](C)CN([C@@H](C)CO)C2=O	Hedgehog inh 95.6
COc1ccc(NC(=O)Nc2ccc3c(c2)CC(=O)N([C@@H](C)CO)C[C@H](C)[C@@H](CN(C)S(=O)(=O)c2ccc(Cl)cc2)O3)cc1	Hedgehog inh 74.1
C=CC(C)(CC/C=C(\C)C(O)CC=C(C)C)OC1OC(CO)C(O)C(O)C1O (stereo unspecified)	Hedgehog inh 78.2 (no result: MITF inh, PD-1 reversal)
COc1ccc(NC(=O)Nc2cccc3c2O[C@H](CN(C)C(=O)Nc2c(C)noc2C)[C@H](C)CN([C@H](C)CO)C3=O)cc1	YB-1 expression 5.89
COc1ccc(NC(=O)Nc2ccc3c(c2)C(=O)N([C@@H](C)CO)C[C@@H](C)[C@@H](CN(C)Cc2ccc(Oc4ccccc4)cc2)O3)cc1	Hedgehog inh 94.0
COc1ccc(NC(=O)Nc2cccc3c2O[C@H](CN(C)Cc2ccccc2)[C@@H](C)CN([C@@H](C)CO)C3=O)cc1	YB-1 expression 3.56
CC(=O)C1C(=O)[C@@H]2[C@H]3c4c[nH]c5cccc(c45)C[C@H]3C(C)(C)N2C1=O (stereo partly specified)	Hedgehog inh 77.0
CSc1cccc(NC(=O)C(C)N(c2ccc(C)c(C)c2)S(C)(=O)=O)c1 (stereo unspecified)	none (no result: YB-1 expression, Hedgehog inh)
C[C@@H]1CN([C@@H](C)CO)C(=O)c2cccc(N(C)C)c2O[C@H]1CN(C)Cc1ccccc1	YB-1 expression 14.4
C[C@@H]1CN([C@H](C)CO)C(=O)Cc2cc(N(C)C)ccc2O[C@H]1CN(C)S(=O)(=O)c1cccs1	none
C[C@@H]1CN([C@H](C)CO)C(=O)c2cc(NC(=O)Nc3ccc4c(c3)OCO4)ccc2O[C@H]1CN(C)Cc1ccc(Oc2ccccc2)cc1	none (no result: Hedgehog inh)
COc1ccc(NC(=O)Nc2cccc3c2O[C@@H](CN(C)S(=O)(=O)c2ccc(Cl)cc2)[C@@H](C)CN([C@H](C)CO)C3=O)cc1	Hedgehog inh 91.9 (no result: PD-1 reversal)
C[C@H]1CN([C@@H](C)CO)C(=O)c2cc(NC(=O)CCN3CCOCC3)ccc2O[C@@H]1CN(C)Cc1ccccc1	none
C[C@@H]1CN([C@H](C)CO)C(=O)c2cc(NC(=O)Nc3ccc4c(c3)OCO4)ccc2O[C@@H]1CN(C)Cc1ccc(Oc2ccccc2)cc1	Hedgehog inh 92.2
COc1ccc(NC(=O)Nc2cccc3c2O[C@H](CN(C)S(=O)(=O)c2ccc(Cl)cc2)[C@@H](C)CN([C@H](C)CO)C3=O)cc1	none
C[C@@H]1CN([C@H](C)CO)C(=O)Cc2cc(N(C)C)ccc2O[C@@H]1CN(C)S(=O)(=O)c1cccs1	Hedgehog inh 68.8 (no result: PD-1 reversal)
CC(C)NC(=O)Nc1cccc2c1O[C@@H](CN(C)S(=O)(=O)c1ccc(Cl)cc1)[C@@H](C)CN([C@H](C)CO)C2=O	Hedgehog inh 102.0
COc1ccc(S(=O)(=O)N(C)C[C@@H]2Oc3c(NC(=O)Nc4ccc(F)cc4)cccc3C(=O)N([C@H](C)CO)C[C@@H]2C)cc1	Hedgehog inh 67.9
C[C@@H]1CN([C@H](C)CO)C(=O)Cc2cc(NS(=O)(=O)c3ccccc3)ccc2O[C@H]1CN(C)S(=O)(=O)c1ccccc1	YB-1 expression 5.14 (no result: PD-1 reversal)
Cc1noc(C)c1NC(=O)Nc1ccc2c(c1)CC(=O)N([C@@H](C)CO)C[C@@H](C)[C@@H](CN(C)Cc1ccccc1)O2	none (no result: PD-1 reversal)
C[C@@H]1CN([C@H](C)CO)C(=O)Cc2cc(N(C)C)ccc2O[C@H]1CN(C)C(=O)Nc1ccc(F)cc1	none
CCOC(=O)N1CCc2c(sc3ncn(Cc4ccc(Cl)cc4)c(=O)c23)C1	Hedgehog inh 95.1
COc1ccc(S(=O)(=O)N(C)C[C@@H]2Oc3c(NC(=O)Nc4ccc(F)cc4)cccc3C(=O)N([C@@H](C)CO)C[C@@H]2C)cc1	Hedgehog inh 85.6
COc1ccc(C2C(C#N)=C(N)Oc3cc(C)n(CCc4ccc(OC)c(OC)c4)c(=O)c32)cc1 (stereo unspecified)	none
OC[C@H]1O[C@@H](n2cnc3c(NCc4ccco4)ncnc32)[C@H](O)[C@@H]1O	Hedgehog inh 97.8 (no result: PD-1 reversal)
CC(C)NC(=O)Nc1cccc2c1O[C@@H](CN(C)S(=O)(=O)c1ccc(F)cc1)[C@@H](C)CN([C@@H](C)CO)C2=O	Hedgehog inh 79.7
COc1ccc(NC(=O)c2cc(-c3ccccn3)nc3c(C)cc(C)cc23)c([N+](=O)[O-])c1	MITF inh 86.8 (no result: YB-1 expression, PD-1 reversal, Hedgehog inh)
C[C@H]1CN([C@@H](C)CO)C(=O)Cc2cc(NC(=O)Nc3ccc(F)cc3)ccc2O[C@H]1CN(C)S(=O)(=O)c1cn(C)cn1	YB-1 expression 8.08
C[C@H](CO)N1C[C@H](C)[C@@H](CN(C)Cc2ccccc2)Oc2c(cccc2N(C)C)C1=O	none
COc1cccc(C(=O)NC(c2ccc([N+](=O)[O-])cc2)c2c(O)ccc3ccccc23)c1 (stereo unspecified)	none (no result: YB-1 expression, PD-1 reversal, Hedgehog inh)
COc1cccc(C(=O)NC(c2ccc(Cl)cc2)c2c(O)ccc3ccccc23)c1 (stereo unspecified)	MITF inh 101.5 (no result: YB-1 expression, Hedgehog inh)
